Results as given in PubChem BioAssay AID1851 (National Center for Advancing Translational Sciences (NCATS), 2009).
Several values for one entry are separate records, joined by “and”; a condition that tells them apart may be missing. Equal values may be shown once. Out of some 16,000 compounds screened, about 2,600 (16%) were called active. About 20% were inconclusive and are not listed. Calls come from the whole dose curve; as a rule, active = well fitted curve in the direction sought with a large enough effect; inconclusive = small, poorly fitted or top-dose-only effect, or effect the other way; inactive = no such curve, though single readings can be large or run the other way. Only a selection was taken, and actives are over-represented in it overall.

Each molecule was assayed against Cytochrome P450 2D6 (Homo sapiens) (UniProt P10635) (assay: Cytochrome panel assay with activity outcomes). Settings: recombinant CYP, pro-luciferin dealkylation, luminescence, p450-cyp2d6; series mostly up to 57.1 µM; activity, negative = inhibition: at the top concentration.
Cytochrome P450 2D6 (Homo sapiens), sequence (P10635 whole entry, looked up): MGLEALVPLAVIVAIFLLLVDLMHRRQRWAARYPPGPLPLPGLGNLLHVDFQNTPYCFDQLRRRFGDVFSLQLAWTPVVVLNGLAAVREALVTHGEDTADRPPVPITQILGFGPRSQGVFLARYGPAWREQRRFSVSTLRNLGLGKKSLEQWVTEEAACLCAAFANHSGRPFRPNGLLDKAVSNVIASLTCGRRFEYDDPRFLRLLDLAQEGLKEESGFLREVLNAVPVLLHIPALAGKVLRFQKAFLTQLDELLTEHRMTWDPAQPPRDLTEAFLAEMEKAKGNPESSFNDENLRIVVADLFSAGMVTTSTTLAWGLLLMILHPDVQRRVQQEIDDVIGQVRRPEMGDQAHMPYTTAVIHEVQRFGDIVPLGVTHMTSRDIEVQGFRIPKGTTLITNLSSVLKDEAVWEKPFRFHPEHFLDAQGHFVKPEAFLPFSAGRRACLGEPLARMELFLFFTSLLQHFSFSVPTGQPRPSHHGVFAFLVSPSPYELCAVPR
Description: The P450 gene superfamily is involved in the metabolism and clearance of xenobiotics. This assay used various human CYP P450 isozymes to measure the dealkylation of various pro-luciferin substrates to luciferin. The luciferin is then measured by luminescence after the addition of a luciferase detection reagent. Pro-luciferin substrate concentration in the assay was equal to its KM for its CYP P450 isozyme. Inhibitors and some substrates limit the production of luciferin, and decrease measured luminescence.
NCGC Assay Protocol Summary:
1, Reagent, 2 uL, Isozyme and Pro-Luciferin
2, Library compounds, 23 nl, 40 uM to 0.24 nM dilution series
3, Controls, 23 nl, Isozyme specific inhibitor
4, Reagent, 2 uL, NADPH regeneration solution
5, Incubation time, 60 min, Isozyme specific temperature
6, Reagent, 4ul, Detection reagent
7, Incubation time, 20 min, Isozyme specific temperature
8, Detection, 1 sec, ViewLux luminescent read
The luciferase-based P450-GloTM Screening Systems were obtained from Promega (Madison, WI) for CYP 1A2 (V9770), CYP 2C9 (V9790), CYP2 C19 (V9880), CYP 2D6 (V9890), and CYP 3A4 Luciferin-PPXE (V9910) and were adapted for 1,536-well microplates and an automated protocol. The control compounds furafylline for 1A2 (F124), sulfaphenazole for CYP 2C9 (S0758), ketoconazole for CYP 2C19 (K1003), quinidine for 2D6 (Q3625), and ketoconazole for 3A4 (K1003) were purchased from Sigma Aldrich (St. Louis, MO). Recombinant P450 enzymes were obtained from baculovirus constructs expressed in insect cells (BD/Gentest).
Medium-binding white solid Kalypsys plates used. Mixtures kept on ice. 1A2: 10 nM 1A2, 100 uM Luc-ME, 100 mM KPO4; 2C9: 10 nM 2C9, 100 uM Luc-H, 25 mM KPO4; 2C19: 5 nM 2C19, 10 uM Luc-H EGE, 50 mM KPO4; 2D6: 5 nM 2D6, 30 uM Luc-ME EGE, 100 mM KPO4; 3A4: 10 nM, 25 uM Luc-PPXE. All amounts are reflected in their final concentration, working concentration is 2x.
NADPH regeneration solution: 1.3 mM NADP+, 3.3 mM glucose-6-phosphate, 3.3 mM MgCl2, 0.4 U/mL glucose-6-phosphate dehydrogenase for all isozymes, 200 mM KPO4 for 3A4. Mixture prepared at RT but kept on ice during automated run.
RT incubation in auxilliary plate hotel for 1A2, 2D6, and 3A4; 37C for 2C9 and 2C19.
Keywords: P450, CYP1A2, CYP2C19, CYP2C9, CYP2D6, CYP3A4, Luciferase, MLSMR, MLSCN, NIH Roadmap, qHTS, NCGC
% is set by controls: 0 for no effect and ±100 for the full control effect.

Row | Structure (SMILES) | AC50 | activity, negative = inhibition
1 | O=C1/C(=C\c2ccccc2)C[C@@]2(O)[C@H]3Cc4ccc(O)c5c4[C@@]2(CCN3CC2CC2)[C@@H]1O5 | – | 12.5% (inactive)
2 | c1ccc(CN2CCC3(CCc4ccccc43)CC2)cc1 | 0.00631 µM (active) | –
3 | C[C@H](CC(C#N)(c1ccccc1)c1ccccc1)N1CCCCC1 | 2.51 µM (active) | –
4 | CC(C)(C)C(=O)CP(=O)(O)O | – | -2.59% [at 11.4 µM] (inactive)
5 | CC[C@]1([C@H]2O[C@@H]([C@@H]3O[C@](O)(CO)[C@@H](C)C[C@H]3C)C[C@H]2C)CC[C@@H]([C@]2(C)CC[C@@]3(C[C@@H](O)[C@@H](C)[C@@H]([C@H](C)[C@H](OC)[C@H](C)C(=O)O)O3)O2)O1 | – | 1.92% [at 25.6 µM] (inactive)
6 | CNCCc1ccc(O)c(O)c1 | – | -2.02% (inactive)
7 | COc1cc2c(cc1OC)[C@]13CC[N@+]4(C)CC5=CCO[C@H]6CC(=O)N2[C@@H]1[C@@H]6[C@@H]5C[C@]34O | – | -2.44% [at 11.4 µM] (inactive)
8 | C[Se]C[C@@H](N)C(=O)O | – | 15.1% (inactive)
9 | CCN(CC)CC#CCOC(=O)[C@@](O)(c1ccccc1)C1CCCCC1 | 10 µM (active) | –
10 | CC(C)NP(=O)(NC(C)C)OP(=O)(NC(C)C)NC(C)C | – | 10.5% (inactive)
11 | N=C1c2ccccc2CN1NC(=O)c1ccc(Cl)cc1 | 0.794 µM (active) | –
12 | O=[N+]([O-])c1cc([As](=O)(O)O)ccc1O | – | -1.12% [at 25.6 µM] (inactive)
13 | CN(C(=O)Cc1ccccc1)[C@H](CN1CCCC1)c1ccccc1 | 3.16 µM (active) | –
14 | c1csc(CN2CCC3(CCNCC3)CC2)n1 | – | 5.07% (inactive)
15 | O=C(O)/C=C\c1ccc[c]([Sb](=[O])([OH])[OH])c1 | – | -6.51% [at 11.4 µM] (inactive)
16 | c1cncc(CNCCN2CCNCC2)c1 | – | -5.64% [at 11.4 µM] (inactive)
17 | NC(N)=Nc1ccc2[nH]c3c(c2c1)C[C@]1(O)[C@@H]2Cc4ccc(O)c5c4[C@]1(CCN2CC1CC1)[C@H]3O5 | – | 2.41% (inactive)
18 | NC(=O)c1ccc(C(=O)Nc2ccc([As](=O)(O)O)cc2)cc1 | – | -0.507% [at 11.4 µM] (inactive)
19 | Cn1c(=O)c2[nH]cnc2n(C)c1=O | – | 2.65% [at 25.6 µM] (inactive)
20 | C[C@H](Br)C(=O)c1ccc2cc(Br)c3ccccc3c2c1 | – | 8.29% [at 11.4 µM] (inactive)

Row | Structure (SMILES) | AC50 | activity, negative = inhibition
21 | N[C@@H](Cc1ccccc1)P(=O)(O)O | – | -3.26% [at 11.4 µM] (inactive)
22 | Cc1ccc(N2C(=O)/C(=C/N3CCN(C(=O)c4ccco4)CC3)C(=O)NC2=S)cc1C | 0.0282 µM (active) | –
23 | CC[C@]1(OC(=O)CN)C(=O)OCc2c1cc1n(c2=O)Cc2cc3ccccc3nc2-1 | – | -0.998% [at 11.4 µM] (inactive)
24 | C/C(O)=C(/C#N)C(=O)Nc1cc(Br)ccc1Br | – | 2.34% (inactive)
25 | NC(=O)COc1c(F)cc(SCCNS(=O)(=O)c2ccccc2)cc1F | – | 1.88% (inactive)
26 | NC[C@H](CC(=O)O)c1ccc(Cl)cc1 | 0.794 µM (active) | –
27 | c1cc(CN2CCCCC2)cc(OCCCNc2nc3ccccc3s2)c1 | – | 4.28% (inactive)
28 | CCOC(=O)c1ncn2c1CN(C)C(=O)c1cc(F)ccc1-2 | – | -7.93% (inactive)
29 | c1cnc(N2CC[C@@]3(CCCNC3)C2)nc1 | 7.94 µM (active) | –
30 | CN1CCN(c2ccc([N+](=O)[O-])c(N/N=C3\CN4CCC3CC4)c2)CC1 | – | 37.9% (inactive)
31 | COc1cc2c(cc1O)[C@H]1Cc3ccc(OC)c(O)c3CN1CC2 | 0.0316 µM (active) | –
32 | COc1ccc(-n2nc(C(F)(F)F)cc2-c2ccc(Cl)cc2)cc1 | – | 0.773% (inactive)
33 | COc1cc(CCN)c(OC)c(OC)c1 | – | 0.204% [at 11.4 µM] (inactive)
34 | CCC(COC(=O)NC)NC(=O)Oc1ccccc1 (stereo not drawn) | – | -14% (inactive)
35 | CN1C2CCC1CC(OC(=O)c1ccc(Cl)cc1)C2 (stereo not drawn) | 0.224 µM (active) | –
36 | C=C(C)CN1CC[C@@]23c4c5ccc(O)c4O[C@H]2c2[nH]c4ccccc4c2C[C@]3(O)[C@@H]1C5 | – | 1.9% (inactive)
37 | O=C1Nc2ccc(I)cc2/C1=C/c1cc(Br)c(O)c(Br)c1 | – | 5.11% (inactive)
38 | CCCCn1c(O)c(C=NCCN2CCCCC2)c(=O)[nH]c1=O | inactive | –
39 | O=C1c2cc([N+](=O)[O-])ccc2-c2ccc3c4ccc5c6c(ccc(c7ccc1c2c73)c64)C(=O)c1cc([N+](=O)[O-])ccc1-5 | – | -6.4% [at 11.4 µM] (inactive)
40 | COCCCNC(=S)NC1CC2CCCC(C1)N2Cc1cccs1 (stereo not drawn) | 0.891 µM (active) | –

Row | Structure (SMILES) | AC50 | activity, negative = inhibition
41 | Cn1c(O)c(C(c2ccccn2)c2c(O)n(C)c(=S)[nH]c2=O)c(=O)[nH]c1=S | – | 12.2% (inactive)
42 | NCCc1c[nH]c2ccc(O)cc12 | – | -15.6% (inactive)
43 | O=C(Cc1ccc(Cl)c(Cl)c1)N1CCCC[C@H]1CN1CCCC1 | 7.94 µM (active) and 2.51 µM (active) | –
44 | COc1cc([C@@H](O)CN)ccc1O | – | -2.5% (inactive)
45 | COc1ccc(C[C@H]2NC[C@H](O)[C@@H]2OC(C)=O)cc1 | 7.94 µM (active) | –
46 | C=CCN1CC[C@@]23c4c5ccc(O)c4O[C@H]2/C(=N\N=C2/CC[C@@]4(O)[C@H]6Cc7ccc(O)c8c7[C@@]4(CCN6CC=C)[C@@H]2O8)CC[C@]3(O)[C@@H]1C5 | – | -18.6% (inactive)
47 | Cc1ccc2cc3cc(C(=O)N4CCC5(CC4)OCCO5)oc3nc2c1 | – | -17.5% (inactive)
48 | CC(=O)Nc1ccccc1C(=O)OCC(=O)c1ccc2ccccc2c1 | – | 29.5% (inactive)
49 | COc1ccc(C[C@@H](N)c2ccc(OC)cc2)cc1 | 0.631 µM (active) | –
50 | CCN(CC)C(=O)N[C@@H]1C[C@H]2c3cccc4[nH]cc(c34)C[C@@H]2N(C)C1 | 15.8 nM (active) and 10 nM (active) | –
51 | CC(C)[C@@]1(NC(=O)[C@@H]2C[C@H]3c4cccc5[nH]cc(c45)C[C@@H]3N(C)C2)O[C@@]2(O)[C@H]3CCCN3C(=O)[C@H](Cc3ccccc3)N2C1=O | – | -17.1% (inactive)
52 | CN(C)CCCc1c[nH]c2ccccc12 | – | -8.71% [at 11.4 µM] (inactive)
53 | CC[C@]1(C2=NCCN2)Cc2ccccc2O1 | 12.6 µM (active) | –
54 | CCN1CCC2(CC1)NC(CO)(CO)CO2 | – | 10.6% (inactive)
55 | CC(=O)O[C@H]1C[C@@H](O[C@@H]2[C@H](C)O[C@H](O[C@@H]3[C@H](C)O[C@H](O[C@@H]4CC[C@@]5(C)[C@@H](CC[C@]6(C)[C@]5(C)C[C@H](O)[C@]5(C)[C@@H](C7=CC(=O)OC7)CC[C@@]56O)C4)C[C@@H]3O)C[C@@H]2O)O[C@@H](C)[C@H]1O[C@H]1O[C@@H](CO)[C@@H](O)[C@@H](O)[C@@H]1O | – | 2.58% [at 25.6 µM] (inactive)
56 | COC(=O)[C@H]1[C@H](c2ccccc2)C(=O)[C@@]2(O)c3ccccc3O[C@@]12c1ccccc1 | – | 1.53% [at 11.4 µM] (inactive)
57 | C/C(=N\OC(=O)NC(C)C)c1sc(-c2ccccc2)nc1C | – | -28.9% (inactive)
58 | Brc1c(NC2=NCCN2)ccc2nccnc12 | – | -11.4% (inactive)
